Results filed as inconclusive are left out. Active and inactive are the calls of the source. Calls come from the whole dose curve; as a rule, active = well fitted cell-killing curve with a large enough effect; inconclusive = small, poorly fitted or top-dose-only effect, or effect the other way; inactive = flat fitted curve, though single readings scatter.
What was measured:
Assay in all cases: Primary qHTS to identify gynecologic anti-cancer compounds using libraries of approved drugs and bioactive compounds (AID 1345084); note: nearly all actives have a fitted effect of over 55% in size
CASKI = details: Gynecologic cancer cell panel viability, ATPlite luminescence, 48 h; series mostly up to 57.5 µM
Method in brief: (§1)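 ATP-based viability (ATPlite), 1,000 cells/well, 16 h pre-incubation, 48 h compound at 37 C, 5% CO2, 15 min RT before read.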

Es-2 = details: Gynecologic cancer cell panel viability, ATPlite luminescence, 48 h; series mostly up to 57.5 µM
Method in brief: as §1

HeLa = details: Gynecologic cancer cell panel viability, ATPlite luminescence, 48 h; series mostly up to 57.5 µM
Method in brief: as §1

Hek293T = details: Gynecologic cancer cell panel viability, ATPlite luminescence, 48 h, control line for the selectivity index; series mostly up to 57.5 µM
Method in brief: as §1

JEG-3 = details: Gynecologic cancer cell panel viability, ATPlite luminescence, 48 h; series mostly up to 57.5 µM
Method in brief: as §1

OV90 = details: Gynecologic cancer cell panel viability, ATPlite luminescence, 48 h; series mostly up to 57.5 µM
Method in brief: as §1

PA-1 = details: Gynecologic cancer cell panel viability, ATPlite luminescence, 48 h; series mostly up to 57.5 µM
Method in brief: as §1

SKOV3 = details: Gynecologic cancer cell panel viability, ATPlite luminescence, 48 h; series mostly up to 57.5 µM
Method in brief: as §1

Tov-21-G = details: Gynecologic cancer cell panel viability, ATPlite luminescence, 48 h; series mostly up to 57.5 µM
Method in brief: as §1

Tov112D = details: Gynecologic cancer cell panel viability, ATPlite luminescence, 48 h; series mostly up to 57.5 µM
Method in brief: as §1
% is set by controls: 0 for no effect and ±100 for the full control effect.

COc1ccc(/C=C/C(=O)O[C@@H]2[C@@H](O)[C@H](C)O[C@@H](OC3C4C=COC(O[C@@H]5O[C@H](CO)[C@@H](O)[C@H](O)[C@H]5O)C4C4(CO)OC34)[C@@H]2O)cc1OC (stereo not given in full)
inactive: Potency (CASKI) | Potency (Es-2) | Potency (HeLa) | Potency (Hek293T) | Potency (JEG-3) | Potency (OV90) | Potency (PA-1) | Potency (SKOV3) | Potency (Tov-21-G) | Potency (Tov112D)

C/C(=C\CCC(C)(O)c1ccc(C)cc1)C(=O)O (stereo not given)
inactive: Potency (CASKI) | Potency (Es-2) | Potency (HeLa) | Potency (Hek293T) | Potency (JEG-3) | Potency (OV90) | Potency (PA-1) | Potency (SKOV3) | Potency (Tov-21-G) | Potency (Tov112D)

C[C@@H]1O[C@@H](O[C@H]2[C@H](O[C@H]3CC[C@@]4(C)C(CC[C@]5(C)C4CC=C4C6CC(C)(C)CC[C@]6(C(=O)O[C@@H]6O[C@H](CO[C@@H]7O[C@H](CO)[C@@H](O[C@@H]8O[C@@H](C)[C@H](O)[C@@H](O)[C@H]8O)[C@H](O)[C@H]7O)[C@@H](O)[C@H](O)[C@H]6O)CC[C@]45C)[C@]3(C)CO)OC[C@H](O)[C@@H]2O)[C@H](O)[C@H](O)[C@H]1O (stereo not given in full)
inactive: activity change, negative = cytotoxicity (CASKI) -8.63% [at 6.55 µM] | activity change, negative = cytotoxicity (Es-2) 23.6% [at 6.55 µM] | activity change, negative = cytotoxicity (HeLa) -1.03% [at 6.55 µM] | activity change, negative = cytotoxicity (Hek293T) -5.22% [at 6.55 µM] | activity change, negative = cytotoxicity (JEG-3) -11.6% [at 6.55 µM] | activity change, negative = cytotoxicity (OV90) -14.8% [at 6.55 µM] | activity change, negative = cytotoxicity (PA-1) -4.46% [at 6.55 µM] | activity change, negative = cytotoxicity (SKOV3) -11.7% [at 6.55 µM] | activity change, negative = cytotoxicity (Tov-21-G) 8.28% [at 6.55 µM] | activity change, negative = cytotoxicity (Tov112D) -13.6% [at 6.55 µM]

COC1(CC(C)C)NC(=O)C(O)(Cc2ccccc2)NC1=O (stereo not given)
inactive: Potency (CASKI) | Potency (Es-2) | Potency (HeLa) | Potency (Hek293T) | Potency (JEG-3) | Potency (OV90) | Potency (PA-1) | Potency (SKOV3) | Potency (Tov-21-G) | Potency (Tov112D)

CO[C@@H]1COCC[C@@H]1N[C@@H]1CC[C@@](C(=O)N2CCc3ncc(C(F)(F)F)cc3C2)(C(C)C)C1
inactive: Potency (CASKI) | Potency (Es-2) | Potency (HeLa) | Potency (Hek293T) | Potency (JEG-3) | Potency (OV90) | Potency (PA-1) | Potency (SKOV3) | Potency (Tov-21-G) | Potency (Tov112D)

C=CCc1ccc(O[C@@H]2O[C@H](CO[C@@H]3O[C@@H](C)[C@H](O)[C@@H](O)[C@H]3O)[C@@H](O)[C@H](O)[C@H]2O)cc1
inactive: Potency (CASKI) | Potency (Es-2) | Potency (HeLa) | Potency (Hek293T) | Potency (JEG-3) | Potency (OV90) | Potency (PA-1) | Potency (SKOV3) | Potency (Tov-21-G) | Potency (Tov112D)

Cc1c(N2C(=O)c3ccc(C(=O)O)cc3C2=O)c(=O)n(-c2ccccc2)n1C
inactive: Potency (CASKI) | Potency (Es-2) | Potency (HeLa) | Potency (Hek293T) | Potency (JEG-3) | Potency (OV90) | Potency (PA-1) | Potency (SKOV3) | Potency (Tov-21-G) | Potency (Tov112D)

C=CC1(C)CC2=CCC3C(C)(C(=O)O)CCCC3(C)C2CC1OC(C)=O (stereo not given)
inactive: Potency (CASKI) | Potency (Es-2) | Potency (HeLa) | Potency (Hek293T) | Potency (JEG-3) | Potency (OV90) | Potency (PA-1) | Potency (SKOV3) | Potency (Tov-21-G) | Potency (Tov112D)

C[C@@H]1O[C@@H](O[C@H]2[C@H](OC(=O)C34CCC5(C)C(=CCC6C7(C)CC(O)C(O[C@@H]8O[C@H](C(=O)O)[C@@H](O)[C@H](O)[C@H]8O)C(C)(C(=O)O)C7CCC65C)C3CC(C)(C)CC4O)O[C@H](C)[C@@H](O)[C@@H]2O)[C@H](O)[C@@H](O[C@@H]2OC[C@](O)(CO)[C@H]2O[C@@H]2O[C@H](CO)[C@@H](O)[C@H](O)[C@H]2O)[C@H]1O (stereo not given in full)
inactive: activity change, negative = cytotoxicity (CASKI) 3.56% [at 6.55 µM] | activity change, negative = cytotoxicity (Es-2) -1.29% [at 6.55 µM] | activity change, negative = cytotoxicity (HeLa) -4.39% [at 6.55 µM] | activity change, negative = cytotoxicity (Hek293T) 5.55% [at 6.55 µM] | activity change, negative = cytotoxicity (JEG-3) 16.4% [at 6.55 µM] | activity change, negative = cytotoxicity (OV90) -2.48% [at 6.55 µM] | activity change, negative = cytotoxicity (PA-1) 9.01% [at 6.55 µM] | activity change, negative = cytotoxicity (SKOV3) 13.1% [at 6.55 µM] | activity change, negative = cytotoxicity (Tov-21-G) -3.03% [at 6.55 µM] | activity change, negative = cytotoxicity (Tov112D) 10.3% [at 6.55 µM]

CC(C)(O)c1ccc2c(c1)C(O)CC1C(C)(C(=O)O)CCCC21C (stereo not given)
inactive: Potency (CASKI) | Potency (Es-2) | Potency (HeLa) | Potency (Hek293T) | Potency (JEG-3) | Potency (OV90) | Potency (PA-1) | Potency (SKOV3) | Potency (Tov-21-G) | Potency (Tov112D)

COc1cc(/C=C/c2cc(O)cc(O[C@@H]3O[C@H](CO)[C@@H](O)[C@H](O)[C@H]3O)c2)ccc1O
inactive: Potency (CASKI) | Potency (Es-2) | Potency (HeLa) | Potency (Hek293T) | Potency (JEG-3) | Potency (OV90) | Potency (PA-1) | Potency (SKOV3) | Potency (Tov-21-G) | Potency (Tov112D)

C=CC(C)(O)CC/C=C(\C)C(=O)OCC1OC(OC2CCC3(C)C(CCC4(C)C3CC=C3C5CC(C)(C)C(O)CC5(C(=O)O)CCC34C)C2(C)C)C(O)C(OC2OC(CO)C(O)C(OC3OC(CO)C(O)C(OC4OC(COC5OC(CO)C(O)C(O)C5O)C(O)C(O)C4O)C3O)C2O)C1O (stereo not given)
inactive: activity change, negative = cytotoxicity (CASKI) 11.9% [at 6.55 µM] | activity change, negative = cytotoxicity (Es-2) 0.769% [at 6.55 µM] | activity change, negative = cytotoxicity (HeLa) 3.26% [at 6.55 µM] | activity change, negative = cytotoxicity (Hek293T) 3.14% [at 6.55 µM] | activity change, negative = cytotoxicity (JEG-3) 7.76% [at 6.55 µM] | activity change, negative = cytotoxicity (OV90) 12.5% [at 6.55 µM] | activity change, negative = cytotoxicity (PA-1) 15.1% [at 6.55 µM] | activity change, negative = cytotoxicity (SKOV3) 0.954% [at 6.55 µM] | activity change, negative = cytotoxicity (Tov-21-G) 2.74% [at 6.55 µM] | activity change, negative = cytotoxicity (Tov112D) -3.38% [at 6.55 µM]

C=C[C@H]1[C@H](O[C@@H]2O[C@H](CO[C@@H]3OC[C@](O)(CO)[C@H]3O)[C@@H](O)[C@H](O)[C@H]2O)OC=C2C(=O)OCC[C@H]21
inactive: Potency (CASKI) | Potency (Es-2) | Potency (HeLa) | Potency (Hek293T) | Potency (JEG-3) | Potency (OV90) | Potency (PA-1) | Potency (SKOV3) | Potency (Tov-21-G) | Potency (Tov112D)

CC(C)(O)c1ccc2c(c1)C(=O)CC1[C@](C)(CO)CCC[C@]21C (stereo not given in full)
inactive: Potency (CASKI) | Potency (Es-2) | Potency (HeLa) | Potency (Hek293T) | Potency (JEG-3) | Potency (OV90) | Potency (PA-1) | Potency (SKOV3) | Potency (Tov-21-G) | Potency (Tov112D)

CC1=CC(=O)C2C(C)(C)CCCC2(C)C12CCC1(COC(=O)C1)O2 (stereo not given)
inactive: Potency (CASKI) | Potency (Es-2) | Potency (HeLa) | Potency (Hek293T) | Potency (JEG-3) | Potency (OV90) | Potency (PA-1) | Potency (SKOV3) | Potency (Tov-21-G) | Potency (Tov112D)

CC1CCC2C(C)(C)C(O)CCC2(C)C12Cc1c(O)cc3c(c1O2)C(N)=NC3 (stereo not given)
inactive: Potency (CASKI) | Potency (Es-2) | Potency (HeLa) | Potency (Hek293T) | Potency (JEG-3) | Potency (OV90) | Potency (PA-1) | Potency (SKOV3) | Potency (Tov-21-G) | Potency (Tov112D)

CCC(CCO[C@@H]1O[C@H](CO[C@H]2OC[C@](O)(CO)[C@H]2O)[C@@H](O)[C@H](O)[C@H]1O)C(C)(C)O (stereo not given in full)
inactive: Potency (CASKI) | Potency (Es-2) | Potency (HeLa) | Potency (Hek293T) | Potency (JEG-3) | Potency (OV90) | Potency (PA-1) | Potency (SKOV3) | Potency (Tov-21-G) | Potency (Tov112D)

COC(=O)C1=C[C@@H](O)[C@@H](O)[C@H](O[C@@H]2O[C@H](COC(=O)/C=C/c3ccccc3)[C@@H](O)[C@H](O)[C@H]2O)C1
inactive: Potency (CASKI) | Potency (Es-2) | Potency (HeLa) | Potency (Hek293T) | Potency (JEG-3) | Potency (OV90) | Potency (PA-1) | Potency (SKOV3) | Potency (Tov-21-G) | Potency (Tov112D)

COc1ccc([C@@H]2N[C@H](C(=O)O)Cc3c2[nH]c2ccccc32)cc1CN1CCN(c2ccccc2F)CC1
inactive: Potency (CASKI) | Potency (Es-2) | Potency (HeLa) | Potency (Hek293T) | Potency (JEG-3) | Potency (OV90) | Potency (PA-1) | Potency (SKOV3) | Potency (Tov-21-G) | Potency (Tov112D)

Reference: PubChem BioAssay (NCATS)
